Test results published in PubChem BioAssay (Tox21).
Records with an inconclusive call do not appear. Active and inactive are the calls of the source. Unless noted, the call rests on the fitted dose curve; in most records, active means well fitted curve in the direction sought with a large enough effect in the repeat runs; inconclusive means weak or mixed curves; inactive means no such curve, though single readings can be large; an effect the other way counts as inactive or inconclusive.

What was measured:
[1] = qHTS assay for small molecule agonists of the p53 signaling pathway (AID 651631; calls by dose curve; further: nearly all actives have a fitted effect of over 15% in size)
Summary of the method: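 Agonist mode screen using a stably integrated beta-lactamase gene under p53 response elements in HCT-116 cells. Compound exposure lasts 16 h at 37 °C; fluorescence intensity is measured following 2 h FRET substrate loading.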

[2] = qHTS assay for small molecule agonists of the p53 signaling pathway - cell viability (AID 651633; calls by dose curve;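 further: p53RE-bla HCT reporter cells with a stable beta-lactamase p53 reporter; series mostly up to about 83 µM; nearly all actives have a fitted effect of over 30% in size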)
Summary of the method: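 p53RE-bla cells, seeded at 4,000 per well and rested 5 h at 37 C/5% CO2, received compounds in DMSO for 16 h at 37 C. CellTiter-Glo was then added, and luminescence was read after 30 min at room temperature to gauge cytotoxicity.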

[3] = qHTS assay for small molecules that induce genotoxicity in human embryonic kidney cells expressing luciferase-tagged ATAD5 - cell viability (AID 651634; calls by dose curve; further: nearly all actives have a fitted effect of over 25% in size)
Summary of the method: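 HEK293T cells expressing luciferase-tagged ATAD5 were exposed to compound or DMSO for 15.5 hr at 37C, 5% CO2. Viability was then read as live-cell protease activity by CellTiter-Fluor fluorescence after 30 min at 37C.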

[4] = qHTS assay for small molecule disruptors of the mitochondrial membrane potential - cell viability (AID 720634; calls by dose curve;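 further: human HepG2 liver cancer cells; series mostly up to about 83 µM; nearly all actives have a fitted effect of over 20% in size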)
Summary of the method: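 HepG2 cells seeded overnight at 37 C, then exposed to compound or DMSO for 1 hr at 37 C, 5% CO2. m-MPI dye added, then CellTiter-Glo for 30 min at room temperature; viability read as ATP luminescence.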

[5] = qHTS assay for small molecule disruptors of the mitochondrial membrane potential (AID 720635)
Summary of the method: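 HepG2 cells (2,000/well) attached overnight at 37C, then took compound for 1 hr at 37C, 5% CO2. Mito-MPS dye was added for 30 min; fluorescence was read at 490/535 nm (monomers) and 540/590 nm (aggregates).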

[6] = qHTS assay to test for compound auto fluorescence at 590 nm (red) in HepG2 cells (AID 720674)
Summary of the method: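 Compound auto-fluorescence is scored relative to Rose Bengal sodium, measured at 540/590 nm in live HepG2 cultures after 1 hr compound contact (37 C, 5% CO2).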

[7] = qHTS assay to test for compound auto fluorescence at 535 nm (green) in HepG2 cells (AID 720675)
[8] = qHTS assay to test for compound auto fluorescence at 590 nm (red) in HEK293 cells (AID 720679)
Summary of the method: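 Each well held 2,000 HEK293 cells in medium containing 10% dialyzed FBS. Following 4-5 hr attachment at 37C, 23 nL test compound or DMSO was added; plates sat overnight, and red fluorescence (540/590nm) was recorded.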

[9] = qHTS assay to test for compound auto fluorescence at 535 nm (green) in HEK293 cells (AID 720680)
[10] = qHTS assay to test for compound auto fluorescence at 460 nm (blue) in HEK293 cell free culture (AID 720681)
Summary of the method: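 Test compounds were pinned into cell-free culture medium (DMEM with 10% FBS) and fluorescence was read directly at Ex/Em 405/460 nm. Signals were expressed as fluorescence equivalents of triamterene, with DMSO vehicle as control.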

[11] = qHTS assay to test for compound auto fluorescence at 590 nm (red) in HEK293 cell free culture (AID 720683)
Summary of the method: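 Tox21 10K library compounds were pinned into cell-free DMEM with 10% FBS and fluorescence was read at excitation 540 nm. Activity is expressed as Rose Bengal sodium equivalency.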

[12] = qHTS assay to test for compound auto fluorescence at 590 nm (red) in HepG2 cell free culture (AID 720684)
Summary of the method: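 Measured in medium alone (MEM containing 10% FBS) following pintool addition of compound; emission at 590 nm with 540 nm excitation, referenced to Rose Bengal sodium.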

[13] = qHTS assay to test for compound auto fluorescence at 460 nm (blue) in HepG2 cell free culture (AID 720685)
Summary of the method: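 Compound (23 nL) or DMSO pinned into cell-free MEM with 10% FBS; blue fluorescence read at 405/460 nm excitation/emission, expressed as auto-fluorescence equivalency to triamterene.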

[14] = qHTS assay to test for compound auto fluorescence at 535 nm (green) in HepG2 cell free culture (AID 720686)
[15] = qHTS assay to test for compound auto fluorescence at 460 nm (blue) in HepG2 cells (AID 720687)
Summary of the method: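 Cells (2,000/well in MEM with 10% FBS) attached overnight at 37 C, then were exposed to compound or DMSO for 1 hr at 37 C, 5% CO2. Fluorescence read at Ex/Em 405/460 nm, expressed as triamterene-equivalent signal.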

[16] = qHTS assay to test for compound auto fluorescence at 460 nm (blue) in HEK293 cells (AID 720678)
Summary of the method: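 Cells were seeded and left to adhere for 4-5 hr at 37C. Compounds were then pin-transferred. After an overnight incubation at 37C under 5% CO2, intrinsic fluorescence at 405/460 nm was measured and referenced to triamterene.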

[17] = qHTS assay to test for compound auto fluorescence at 535 nm (green) in HEK293 cell free culture (AID 720682)
Summary of the method: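 No cells present: wells hold DMEM supplemented with 10% FBS, into which compound or vehicle is pinned. Green emission is then recorded (485 nm excitation, 535 nm emission) and scaled to fluorescein.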

[18] = target: Glucocorticoid receptor (Homo sapiens) (UniProt P04150); experiment: qHTS assay to identify small molecule antagonists of the glucocorticoid receptor (GR) signaling pathway (AID 720692; active means well fitted inhibition curve with a large enough effect in the signal ratio in the repeat runs, not every such curve was filed as active; the % refers to the signal ratio)
Summary of the method: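 GR-bla HeLa cells (beta-lactamase reporter under glucocorticoid response element) were pre-plated 4 h at 37 C, treated with compounds plus 5 nM dexamethasone (final) for 18 h, then read by LiveBLAzer B/G FRET fluorescence after 2 h.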

[19] = target: Glucocorticoid receptor (Homo sapiens) (UniProt P04150); experiment: qHTS assay to identify small molecule agonists of the glucocorticoid receptor (GR) signaling pathway (AID 720691; active means well fitted activation curve with a large enough effect in the signal ratio in the repeat runs, not every such curve was filed as active; the % refers to the signal ratio)
Summary of the method: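 GR-bla HeLa cells (beta-lactamase reporter under glucocorticoid response element) were plated 4 h at 37 C/5% CO2, given compounds in DMSO, and incubated 18 h at 37 C. LiveBLAzer B/G FRET substrate was added for 2 h at room temperature, then fluorescence intensity read.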

[20] = qHTS assay for small molecules that induce genotoxicity in human embryonic kidney cells expressing luciferase-tagged ATAD5 (AID 651632); further: nearly all actives have a fitted effect of over 15% in size
Summary of the method: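 HEK293T cells carrying a luciferase reporter tagged to ATAD5 were exposed to compound or DMSO vehicle for 16 hr at 37C, 5% CO2. Amplite was added, and after 30 min at room temperature luciferase activity was read as a marker of ATAD5 induction.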
On the % scale 0 is the no-effect control and ±100 the full control effect.

Glucocorticoid receptor (Homo sapiens), sequence (P04150 whole entry, looked up): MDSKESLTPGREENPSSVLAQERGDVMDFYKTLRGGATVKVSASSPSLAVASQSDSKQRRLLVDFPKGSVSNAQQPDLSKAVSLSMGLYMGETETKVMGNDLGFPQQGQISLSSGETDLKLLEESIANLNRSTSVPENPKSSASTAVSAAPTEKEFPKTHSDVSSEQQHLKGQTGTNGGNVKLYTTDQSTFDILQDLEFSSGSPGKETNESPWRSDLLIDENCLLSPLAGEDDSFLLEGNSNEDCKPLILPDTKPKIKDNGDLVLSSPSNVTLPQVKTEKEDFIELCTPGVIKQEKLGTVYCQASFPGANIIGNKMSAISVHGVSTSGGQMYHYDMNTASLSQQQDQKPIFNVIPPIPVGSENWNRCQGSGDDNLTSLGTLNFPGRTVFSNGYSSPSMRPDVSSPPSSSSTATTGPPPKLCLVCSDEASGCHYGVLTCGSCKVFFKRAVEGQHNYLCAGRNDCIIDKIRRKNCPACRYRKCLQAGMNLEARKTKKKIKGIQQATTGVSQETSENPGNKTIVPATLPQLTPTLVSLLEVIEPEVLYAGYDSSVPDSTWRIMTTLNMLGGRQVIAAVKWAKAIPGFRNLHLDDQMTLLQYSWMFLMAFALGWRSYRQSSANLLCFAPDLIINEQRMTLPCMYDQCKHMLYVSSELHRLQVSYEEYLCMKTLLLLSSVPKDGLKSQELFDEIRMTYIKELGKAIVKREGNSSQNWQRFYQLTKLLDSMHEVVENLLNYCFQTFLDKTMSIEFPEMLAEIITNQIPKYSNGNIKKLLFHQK

CC(C)CCCC(C)(C)O
inactive: outcome [1] | outcome [2] | Potency [3] | outcome [4] | Potency [5] | outcome [6] | outcome [7] | outcome [8] | outcome [9] | outcome [10] | outcome [11] | outcome [12] | outcome [13] | outcome [14] | outcome [15]

c1ccc2nccnc2c1
inactive: outcome [1] | outcome [2] | Potency [3] | outcome [4] | outcome [6] | outcome [7] | outcome [16] | outcome [8] | outcome [9] | outcome [10] | outcome [17] | outcome [11] | outcome [12] | outcome [13] | outcome [15] | outcome [18]

CC(=C(CCOC(=O)C(C)C)SSC(CCOC(=O)C(C)C)=C(C)N(C=O)Cc1cnc(C)nc1N)N(C=O)Cc1cnc(C)nc1N
inactive: outcome [1] | outcome [2] | Potency [3] | outcome [4] | Potency [5] | outcome [6] | outcome [7] | outcome [16] | outcome [9] | outcome [10] | outcome [17] | outcome [11] | outcome [12] | outcome [13] | outcome [14] | outcome [15] | Potency [19] | outcome [18]

COc1ccc(-c2cc(=O)c3c(O)cc(O[C@@H]4O[C@H](CO[C@@H]5O[C@@H](C)[C@H](O)[C@@H](O)[C@H]5O)[C@@H](O)[C@H](O)[C@H]4O)cc3o2)cc1O
inactive: outcome [1] | Potency [20] | outcome [2] | Potency [3] | outcome [6] | outcome [7] | outcome [16] | outcome [8] | outcome [9] | outcome [10] | outcome [17] | outcome [11] | outcome [12] | outcome [13] | outcome [15] | Potency [19] | outcome [18]

COCCOCCOCCOCCOCCO
inactive: outcome [1] | outcome [2] | Potency [3] | outcome [4] | outcome [6] | outcome [7] | outcome [16] | outcome [9] | outcome [10] | outcome [17] | outcome [11] | outcome [12] | outcome [13] | outcome [14] | outcome [15] | outcome [18]

CC(=O)CCCCn1c(=O)c2c(ncn2C)n(C)c1=O
inactive: outcome [1] | outcome [2] | Potency [3] | outcome [4] | Potency [5] | fluorescence, relative to Rose Bengal [6] 0.0631% [at 18.6 µM] | fluorescence, % of fluorescein control [7] -0.15% [at 18.6 µM] | fluorescence, % of triamterene [16] 0.0666% [at 18.6 µM] | fluorescence, % of fluorescent control [8] -0.0868% [at 18.6 µM] | fluorescence, % of fluorescein [9] 0.0863% [at 18.6 µM] | fluorescence, % of fluorescent control [10] 0.0365% [at 18.6 µM] | fluorescence, % of fluorescent control [11] 0.153% [at 18.6 µM] | fluorescence, % of Rose Bengal [12] -0.221% [at 18.6 µM] | fluorescence, % of fluorescent control [13] 0.0657% [at 18.6 µM] | fluorescence, % of fluorescein control [14] -0.0364% [at 18.6 µM] | fluorescence, % of fluorescent control [15] 0.0705% [at 18.6 µM] | Potency [19] | outcome [18]

O=C(NCC(O)CO)c1c(I)c(C(=O)NCC(O)CO)c(I)c(N(CCO)C(=O)CO)c1I (stereo not drawn)
inactive: outcome [1] | outcome [2] | Potency [3] | outcome [4] | Potency [5] | fluorescence, relative to Rose Bengal [6] -0.211% [at 18.6 µM] | fluorescence, % of fluorescein control [7] -0.0278% [at 18.6 µM] | fluorescence, % of triamterene [16] 0.0229% [at 18.6 µM] | fluorescence, % of fluorescent control [8] -0.351% [at 18.6 µM] | fluorescence, % of fluorescein [9] -0.0067% [at 18.6 µM] | fluorescence, % of fluorescent control [10] -0.0567% [at 18.6 µM] | activity change [17] -0.0517% [at 18.6 µM] | fluorescence, % of fluorescent control [11] 0.453% [at 18.6 µM] | fluorescence, % of Rose Bengal [12] 0.343% [at 18.6 µM] | fluorescence, % of fluorescent control [13] -0.1% [at 18.6 µM] | fluorescence, % of fluorescein control [14] -0.0658% [at 18.6 µM] | fluorescence, % of fluorescent control [15] -0.0045% [at 18.6 µM] | Potency [19]
